# Only a selection was taken, and the strongest signals are over-represented in it overall.
# B1: EUL D1A first (Oryza sativa) (protein)
# chain: MFGFGHHHNQAPAAPSDPNQIFKIFCRANENYCLTVRDSAVVLAPVNPKDEHQHWFKDMRFSTKVKDGEGMPAFALVNKATGLAVKHSLGQSHPVKLVPFNPEYEDASVLWTESKDVGKGFRCIRMVNNTRLNLDAFHGDKDHGGVRDGTTVVLWEWCKGDNQSWKILPWGPEAHSSSPGAATILEQKLISEEDLNSAVDHHHHHH
# Assays:
# Test in all cases: glycan array binding signal (z-score within array); higher = stronger binding
# Conditions in all cases: glycan notation: IUPAC condensed, linker removed
# Fuc(a1-2)Gal(b1-3)GalNAc = biological target: Fuc(a1-2)Gal(b1-3)GalNAc
# Outline: (§1)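 The binding signal is a Z-score computed within each array. Data were drawn from 3228 arrays in the Consortium for Functional Glycomics database, restricted to those with a known protein sequence. Scores were averaged over arrays of the same protein sequence at different concentrations or buffers, and over linkers, and negative values can be taken as non-binding.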
# [1] = biological target: Fuc(a1-2)Gal(b1-3)GalNAc(b1-3)Gal(a1-4)Gal(b1-4)Glc
# Outline: as §1
# [2] = biological target: Fuc(a1-2)Gal(b1-3)GlcNAc6S
# Outline: as §1
# Fuc(a1-2)Gal(b1-4)GlcNAc = biological target: Fuc(a1-2)Gal(b1-4)GlcNAc
# Outline: as §1
# [3] = biological target: Fuc(a1-2)Gal(b1-4)GlcNAc(b1-3)[Fuc(a1-3)[Gal(b1-4)]GlcNAc(b1-6)]Gal(b1-4)Glc
# Outline: as §1
# [4] = biological target: Fuc(a1-2)Gal(b1-4)[Fuc(a1-3)]GlcNAc(b1-3)Gal(b1-4)[Fuc(a1-3)]GlcNAc(b1-3)Gal(b1-4)[Fuc(a1-3)]GlcNAc
# Outline: as §1
# [5] = biological target: Fuc(a1-2)[Gal(a1-3)]Gal(b1-3)GlcNAc
# Outline: as §1
# [6] = biological target: Fuc(a1-2)[Gal(a1-3)]Gal(b1-3)GlcNAc(b1-6)GalNAc
# Outline: as §1
# [7] = biological target: Fuc(a1-2)[GalNAc(a1-3)]Gal(b1-4)GlcNAc(b1-2)Man(a1-3)[Fuc(a1-2)[GalNAc(a1-3)]Gal(b1-4)GlcNAc(b1-2)Man(a1-6)]Man(b1-4)GlcNAc(b1-4)[Fuc(a1-6)]GlcNAc
# Outline: as §1
# [8] = biological target: Fuc(a1-2)[GalNAc(a1-3)]Gal(b1-4)GlcNAc(b1-3)Gal(b1-4)GlcNAc
# Outline: as §1
# [9] = biological target: Fuc(a1-3)[Gal(b1-4)]GlcNAc(b1-2)Man
# Outline: as §1
# Gal(a1-2)Gal = biological target: Gal(a1-2)Gal
# Outline: as §1
# [10] = biological target: Gal(a1-3)Gal(b1-3)GlcNAc(b1-2)Man(a1-3)[Gal(a1-3)Gal(b1-3)GlcNAc(b1-2)Man(a1-6)]Man(b1-4)GlcNAc(b1-4)GlcNAc
# Outline: as §1
# [11] = biological target: Gal(a1-3)Gal(b1-4)[Fuc(a1-3)]GlcNAc
# Outline: as §1
# [12] = biological target: Gal(a1-4)Gal(b1-3)GlcNAc(b1-2)Man(a1-3)[Gal(a1-4)Gal(b1-3)GlcNAc(b1-2)Man(a1-6)]Man(b1-4)GlcNAc(b1-4)GlcNAc
# Outline: as §1
# Gal(a1-4)Gal(b1-4)Glc = biological target: Gal(a1-4)Gal(b1-4)Glc
# Outline: as §1
# Gal(b1-3)GalNAc = biological target: Gal(b1-3)GalNAc
# Outline: as §1
# [13] = biological target: Gal(b1-3)GalNAc(a1-3)[Fuc(a1-2)]Gal(b1-4)Glc
# Outline: as §1
# [14] = biological target: Gal(b1-3)GalNAc(b1-3)Gal(a1-4)Gal(b1-4)Glc
# Outline: as §1
# [15] = biological target: Gal(b1-3)[GlcNAc(b1-6)]GalNAc
# Outline: as §1
# [16] = biological target: Gal(b1-3)[Neu5Ac(b2-6)]GalNAc
# Outline: as §1
# [17] = biological target: Gal(b1-4)GlcNAc(a1-6)Gal(b1-4)GlcNAc
# Outline: as §1
# [18] = biological target: Gal(b1-4)GlcNAc(b1-2)Man(a1-3)[Gal(b1-4)GlcNAc(b1-2)Man(a1-6)]Man(b1-4)GlcNAc(b1-4)GlcNAc
# Outline: as §1
# [19] = biological target: Gal(b1-4)GlcNAc(b1-2)Man(a1-3)[Gal(b1-4)GlcNAc(b1-2)Man(a1-6)][GlcNAc(b1-4)]Man(b1-4)GlcNAc(b1-4)[Fuc(a1-6)]GlcNAc
# Outline: as §1
# [20] = biological target: Gal(b1-4)GlcNAc(b1-2)Man(a1-6)Man(b1-4)GlcNAc(b1-4)GlcNAc
# Outline: as §1
# [21] = biological target: Gal(b1-4)GlcNAc(b1-2)[Gal(b1-4)GlcNAc(b1-4)]Man(a1-3)[GlcNAc(b1-4)][Gal(b1-4)GlcNAc(b1-2)Man(a1-6)]Man(b1-4)GlcNAc(b1-4)GlcNAc
# Outline: as §1
# [22] = biological target: Gal(b1-4)GlcNAc(b1-2)[Gal(b1-4)GlcNAc(b1-6)]Man(a1-6)[Gal(b1-4)GlcNAc(b1-2)Man(a1-3)]Man(b1-4)GlcNAc(b1-4)GlcNAc
# Outline: as §1
# [23] = biological target: Gal(b1-4)GlcNAc(b1-3)Gal(b1-4)GlcNAc(b1-3)Gal(b1-4)GlcNAc(b1-2)[Gal(b1-4)GlcNAc(b1-3)Gal(b1-4)GlcNAc(b1-3)Gal(b1-4)GlcNAc(b1-6)]Man(a1-6)[Gal(b1-4)GlcNAc(b1-3)Gal(b1-4)GlcNAc(b1-3)Gal(b1-4)GlcNAc(b1-2)Man(a1-3)]Man(b1-4)GlcNAc(b1-4)[Fuc(a1-6)]GlcNAc
# Outline: as §1
# [24] = biological target: Gal(b1-4)GlcNAc(b1-3)Gal(b1-4)[Fuc(a1-3)]GlcNAc(b1-3)Gal(b1-4)[Fuc(a1-3)]GlcNAc
# Outline: as §1
# [25] = biological target: Gal(b1-4)GlcNAc(b1-6)[Gal(b1-4)GlcNAc(b1-3)]GalNAc
# Outline: as §1
# [26] = biological target: GalNAc(a1-3)GalNAc(b1-3)Gal(a1-4)Gal(b1-4)Glc
# Outline: as §1
# [27] = biological target: GalNAc(b1-3)Gal(a1-6)Gal(b1-4)Glc
# Outline: as §1
# GalNAc(b1-4)GlcNAc6S = biological target: GalNAc(b1-4)GlcNAc6S
# Outline: as §1
# GalNAc3S(b1-4)GlcNAc3S = biological target: GalNAc3S(b1-4)GlcNAc3S
# Outline: as §1
# GalNAc4S6S(b1-4)GlcNAc = biological target: GalNAc4S6S(b1-4)GlcNAc
# Outline: as §1
# [28] = biological target: GlcNAc(b1-2)Man(a1-3)[GlcNAc(b1-2)Man(a1-6)]Man(b1-4)GlcNAc(b1-4)[Fuc(a1-6)]GlcNAc
# Outline: as §1
# [29] = biological target: GlcNAc(b1-3)Gal(b1-4)GlcNAc(b1-2)[GlcNAc(b1-3)Gal(b1-4)GlcNAc(b1-6)]Man(a1-6)[GlcNAc(b1-3)Gal(b1-4)GlcNAc(b1-2)Man(a1-3)]Man(b1-4)GlcNAc(b1-4)GlcNAc
# Outline: as §1
# [30] = biological target: GlcNAc(b1-3)Gal(b1-4)GlcNAc(b1-3)Gal(b1-4)GlcNAc(b1-3)Gal(b1-4)GlcNAc(b1-3)Gal(b1-4)GlcNAc(b1-2)Man(a1-3)[GlcNAc(b1-3)Gal(b1-4)GlcNAc(b1-3)Gal(b1-4)GlcNAc(b1-3)Gal(b1-4)GlcNAc(b1-3)Gal(b1-4)GlcNAc(b1-2)Man(a1-6)]Man(b1-4)GlcNAc(b1-4)[Fuc(a1-6)]GlcNAc
# Outline: as §1
# [31] = biological target: GlcNAc(b1-3)[GlcNAc(b1-6)]Gal(b1-4)GlcNAc
# Outline: as §1
# [32] = biological target: GlcNAc(b1-4)GlcNAc(b1-4)GlcNAc(b1-4)GlcNAc(b1-4)GlcNAc(b1-4)GlcNAc
# Outline: as §1
# Man(a1-2)Man(a1-3)Man = biological target: Man(a1-2)Man(a1-3)Man
# Outline: as §1
# [33] = biological target: Neu5Ac(a2-3)Gal(b1-3)GlcNAc(b1-3)Gal(b1-3)GlcNAc
# Outline: as §1
# [34] = biological target: Neu5Ac(a2-3)Gal(b1-3)[GlcNAc(b1-6)]GalNAc
# Outline: as §1
# [35] = biological target: Neu5Ac(a2-3)Gal(b1-4)GlcNAc(b1-3)Gal(b1-4)GlcNAc(b1-6)[Gal(b1-3)]GalNAc
# Outline: as §1
# [36] = biological target: Neu5Ac(a2-3)Gal(b1-4)GlcNAc(b1-3)Gal(b1-4)[Fuc(a1-3)]GlcNAc
# Outline: as §1
# [37] = biological target: Neu5Ac(a2-3)Gal(b1-4)GlcNAc(b1-6)[Gal(b1-3)]GalNAc
# Outline: as §1
# [38] = biological target: Neu5Ac(a2-3)Gal(b1-4)[Fuc(a1-3)]GlcNAc(b1-3)GalNAc
# Outline: as §1
# [39] = biological target: Neu5Ac(a2-3)[Neu5Ac(a2-6)]GalNAc
# Outline: as §1
# [40] = biological target: Neu5Ac(a2-6)Gal(b1-4)GlcNAc(b1-2)Man(a1-6)[Man(a1-3)]Man(b1-4)GlcNAc(b1-4)GlcNAc
# Outline: as §1
# Neu5Gc(a2-3)Gal(b1-4)Glc = biological target: Neu5Gc(a2-3)Gal(b1-4)Glc
# Outline: as §1
# [41] = biological target: Neu5Gc(a2-3)Gal(b1-4)GlcNAc
# Outline: as §1
binder,measurement,setting,value
B1,glycan array binding signal (z-score),Fuc(a1-2)Gal(b1-3)GalNAc,-0.658
same,glycan array binding signal (z-score),[1],2.66
same,glycan array binding signal (z-score),[2],3.74
same,glycan array binding signal (z-score),Fuc(a1-2)Gal(b1-4)GlcNAc,-0.369
same,glycan array binding signal (z-score),[3],2.74
same,glycan array binding signal (z-score),[4],0.387
same,glycan array binding signal (z-score),[5],0.384
same,glycan array binding signal (z-score),[6],-0.959
same,glycan array binding signal (z-score),[7],0.095
same,glycan array binding signal (z-score),[8],-0.61
same,glycan array binding signal (z-score),[9],3.34
same,glycan array binding signal (z-score),Gal(a1-2)Gal,-0.848
same,glycan array binding signal (z-score),[10],3.31
same,glycan array binding signal (z-score),[11],-0.411
same,glycan array binding signal (z-score),[12],2.2
same,glycan array binding signal (z-score),Gal(a1-4)Gal(b1-4)Glc,0.4
same,glycan array binding signal (z-score),Gal(b1-3)GalNAc,-0.735
same,glycan array binding signal (z-score),[13],-1.67
same,glycan array binding signal (z-score),[14],-0.207
same,glycan array binding signal (z-score),[15],-1.03
same,glycan array binding signal (z-score),[16],-1.15
same,glycan array binding signal (z-score),[17],1.94
same,glycan array binding signal (z-score),[18],3.09
same,glycan array binding signal (z-score),[19],-1.23
same,glycan array binding signal (z-score),[20],3.03
same,glycan array binding signal (z-score),[21],-1.53
same,glycan array binding signal (z-score),[22],-1.05
same,glycan array binding signal (z-score),[23],2.45
same,glycan array binding signal (z-score),[24],-0.16
same,glycan array binding signal (z-score),[25],-0.802
same,glycan array binding signal (z-score),[26],-0.059
same,glycan array binding signal (z-score),[27],-2.32
same,glycan array binding signal (z-score),GalNAc(b1-4)GlcNAc6S,-0.411
same,glycan array binding signal (z-score),GalNAc3S(b1-4)GlcNAc3S,-0.185
same,glycan array binding signal (z-score),GalNAc4S6S(b1-4)GlcNAc,0.534
same,glycan array binding signal (z-score),[28],3.11
same,glycan array binding signal (z-score),[29],1.95
same,glycan array binding signal (z-score),[30],2.06
same,glycan array binding signal (z-score),[31],6.85
same,glycan array binding signal (z-score),[32],-0.541
same,glycan array binding signal (z-score),Man(a1-2)Man(a1-3)Man,0.615
same,glycan array binding signal (z-score),[33],0.506
same,glycan array binding signal (z-score),[34],0.405
same,glycan array binding signal (z-score),[35],0.24
same,glycan array binding signal (z-score),[36],-0.958
same,glycan array binding signal (z-score),[37],0.081
same,glycan array binding signal (z-score),[38],3.45
same,glycan array binding signal (z-score),[39],-0.451
same,glycan array binding signal (z-score),[40],-0.647
same,glycan array binding signal (z-score),Neu5Gc(a2-3)Gal(b1-4)Glc,-0.152
same,glycan array binding signal (z-score),[41],0.3

# From the supplement of paper PMC8728848
